Screening results from PubChem BioAssay.
An excerpt weighted towards active compounds, which were near 4% of everything screened.
TROY signal inh – inhibitors of TROY-driven NF-kB signaling, primary screen, Q293 LMP1-TROYcd cells, NF-kB luciferase, uHTS; Q293 LMP1-TROYcd NF-kB luciferase reporter, 4 h; inhibition, % at 10 µM; 0.98% of 360,000 active; AID 1347056, 2019;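 active = compounds whose plate-normalised and pattern-corrected inhibition of the luciferase reporter signal at the single screening dose is 50% or more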
TWEAK Fn14 block – inhibitors of TWEAK-Fn14 signaling, primary screen, luciferase reporter cells, uHTS | TWEAK-stimulated Fn14 reporter cells, luciferase luminescence, 8 h | inhibition, % at 10 µM | 2% of 360,000 active | AID 1159606, 2016; in the data active = inhibition above about 50%
CF NFkB block – inhibitors of PAF-induced NF-kB signaling, primary screen, cell-based, GFP fluorescence, uHTS; KKLEB NF-kB-GFP reporter, GFP fluorescence overnight; inhibition, % at 5 µM; 0.86% of 360,000 active; AID 588850, 2011;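 active = at least 50% inhibition at 5 µM, scaled per plate between neutral and stimulator controls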;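 note: PAF is a Pseudomonas aeruginosa culture filtrate used as stimulus; plate controls were PAF-stimulated DMSO wells for no effect and unstimulated DMSO wells for full effect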
Peg3 promoter – Peg3 promoter-driven luciferase inhibitors, primary screen, cell-based, HeLa, luciferase luminescence | HeLa PEG-Prom luciferase reporter, overnight | inhibition, % at 20 µM | 1.7% of 360,000 active | AID 588405, 2011;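 active = inhibition of at least 50% at 20 µM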
KKLEB cytotox – cytotoxicity in KKLEB CF airway cells, primary screen, cytotoxicity control for CF NF-kB inhibitor project, cell-based, uHTS, fluorescence assay plates; KKLEB CF airway cells viability, ATPlite luminescence, overnight; active compounds read low; cells stimulated with P. aeruginosa culture filtrate; activity change (cytotoxicity), % at 5 µM; 0.36% of 360,000 active; AID 602141, 2011;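 active = corrected activity change at or below -50% at 5 µM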
HIF-2a inh – HIF-2a reporter inhibitors, primary screen, luminescence, 786-0 RCC cells. 786-0 RCC cells HIF-2a reporter, luciferase luminescence, overnight. AID 624352, 2012. inhibition, % at 18.8 µM. 0.72% of 360,000 active;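 active = inhibition of the luminescence signal of 40% or more relative to plate controls, in a single-dose primary screen at 18.75 µM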
Starred values were filed as active, the others as inactive; . = not tested or not shown.

SMILES	TROY signal inh	TWEAK Fn14 block	CF NFkB block	Peg3 promoter	KKLEB cytotox	HIF-2a inh
O=C(NCC(c1ccco1)N1CCc2ccccc2C1)c1ccc(Br)cc1 (configuration not stated)	-25.9	16.6	21.1	-2.1	-5.4	0.6
O=C(C1CCCN(Cc2ccc(F)cc2)C1)N1CCCCC1 (configuration not stated)	-4.5	-13.0	5.4	6.7	-14.2	12.8
CN(C(=O)c1cccc(NC(=O)Cc2ccc(NC(=O)C3CCCN(C(=O)C4CCCC4)C3)cc2)c1)C1CCCC1 (configuration not stated)	-2.0	14.5	20.9	-6.4	2.0	6.6
Cc1ccc(NC(=O)c2noc3c2CCc2ccccc2-3)cc1	-38.2	-13.5	3.8	-250.0	-8.8	-260.2
COC(=O)c1ccc2nc(-c3ccc(Cl)cc3)c(Cc3ccc(OC)cc3C)n2c1	51.3*	81.5*	.	.	.	-34.6
COc1ccc(C2/C=C\CN(C(=O)c3ccc(C)cc3)[C@H](Cc3ccccc3)C(=O)N2Cc2ccc(F)cc2)cc1 (some centres not stated)	5.8	21.1	-7.3	69.9*	-7.9	-0.9
O=C(CCCOc1ccc(Cl)cc1Cl)N/N=C/c1ccccc1O	-24.2	-14.2	-10.6	52.1*	7.5	-1.7
CC[C@H](C)[C@@H](C(=O)NCCCCCCCCCCC(=O)N1CCN(C(=O)OC(C)(C)C)CC1)n1cc(CCCCCNC(=O)OC(C)(C)C)nn1	44.6	96.3*	9.9	28.3	-1.4	1.9
Oc1c(C=Nc2ccccc2Cl)[nH]c2ccccc12	52.1*	26.5	-6.3	-192.5	7.8	-216.2
CC(=O)NCN1CCN(CNC(C)=O)CC1	-0.7	74.1*	1.3	0.6	-7.9	17.7
CSc1ccccc1C(=O)NC1CCCC1	-3.2	3.3	3.1	5.6	1.5	1.8
Cc1csc(NC(=O)c2ccc(C)c([N+](=O)[O-])c2)n1	16.8	68.2*	-32.4	-140.5	2.2	-105.9
COc1ccc(C(=O)Nn2c(C)nc3ccccc3c2=O)cc1OC	59.2*	-7.8	13.0	2.7	-1.0	13.9
COc1ccccc1NC(=O)c1sc2ncn(Cc3cccc(C)c3)c(=O)c2c1C	12.5	-56.0	10.3	12.9	-24.3	7.7
CC(C)(C)C1CCC(OC(=O)c2cncc(Br)c2)CC1 (configuration not stated)	70.6*	74.3*	9.2	-80.2	-0.9	-28.9
Cc1cc(C)c2cc3c(N)c(C(=O)N4CCOCC4)sc3nc2c1	-18.7	-3.4	4.2	-39.0	7.4	-13.3
COC(=O)/C(=C/c1ccco1)NC(=O)c1ccc(Br)o1	-16.8	3.2	-14.6	5.1	12.1	2.3
CC(C)CNC(=O)c1ccccc1NC(=O)CN(c1ccc2c(c1)OCCO2)S(C)(=O)=O	21.3	89.7*	-19.7	-0.8	14.4	11.0
O=C(Nc1ccc2c(c1)OCCO2)C(c1cc2ccccc2o1)N1CCC(Cc2ccccc2)CC1 (configuration not stated)	85.1*	89.5*	-4.2	-33.4	-14.3	-39.9
CC1(C)CNC(=S)N1Cc1ccccc1	7.4	2.5	17.0	8.1	-12.6	0.4
CCOC(=O)Cc1csc(N/N=C\c2ccccc2OC)n1	-23.7	-8.2	-1.9	-67.0	4.8	-54.2
COc1cc(C(=O)NCC(c2ccco2)N2CCCC2)ccc1OCc1ccc(Cl)cc1Cl (configuration not stated)	0.6	-10.5	36.8	56.0*	-18.8	-1.8
Cc1cccc(Nc2ncnc(N)c2[N+](=O)[O-])n1	13.5	20.6	28.8	-34.5	13.9	-2.0
CCCC[C@@H]1CNCCN1CCc1cc(C(F)(F)F)cc(C(F)(F)F)c1	-0.1	11.1	1.4	7.2	-10.7	-1.2
O=C(c1ccc(Cl)cc1)c1cnc(-c2ccc(Cl)cc2)s1	-53.4	-13.6	-8.3	-66.2	-3.5	-110.5
SMILES	TROY signal inh	TWEAK Fn14 block	CF NFkB block	Peg3 promoter	KKLEB cytotox	HIF-2a inh
CCOCCCNC(=S)NNC(=O)CCn1nc(C)c(Br)c1C	24.1	5.7	3.8	1.2	1.2	21.8
COc1ccc(-n2c(CCC(=O)O)ccc2-c2ccc(F)cc2)c(OC)c1	50.6*	29.9	1.8	3.2	10.5	7.4
Cc1ccc(S(=O)(=O)Nc2ccc3c(c2)C(=O)c2ccccc2-3)cc1	52.8*	33.2	-12.4	13.5	0.2	1.3
CN(CC(=O)O)S(=O)(=O)c1cc(Cl)ccc1Cl	57.4*	39.2	5.1	3.5	1.6	-3.1
COc1cccc(NC(=O)/C=C/c2ccco2)c1	-24.2	-4.6	0.2	-296.3	-0.1	-303.2
CCc1ccc(-c2nc(CSCC(=O)N3CCN(c4ncccn4)CC3)c(C)o2)cc1	79.1*	51.5*	-32.5	18.0	-8.2	39.4
Cc1nc2ccc(NC(=O)c3ccc(Cl)c(S(=O)(=O)N(C)c4ccccc4)c3)cc2s1	56.2*	95.6*	-12.0	29.7	15.6	25.5
C=CCN1C(=O)C(CC(=O)Nc2ccc(OCCC)cc2)N(CCCN2CCN(Cc3ccccc3)CC2)C1=S (configuration not stated)	22.7	18.2	4.7	52.1*	-21.1	3.7
COC(=O)c1ccc(-n2c(C)ccc2-c2ccccc2)cc1	-28.1	6.9	-0.1	8.8	0.5	6.5
Cc1cc(C)nc(CC(N)=O)n1	-24.7	8.7	-1.2	-9.5	3.3	7.6
CC(C(=O)NCc1ccccc1)n1c(CSCCOc2ccccc2)nc2ccccc21 (configuration not stated)	.	.	.	.	.	-1.2
Cn1c(CCN2CCN(c3ccccn3)CC2)nc2cc(NC(=O)COc3ccc(Cl)cc3)ccc21	50.1*	54.2*	22.9	52.2*	-11.7	22.3
O=C(NCc1ccc2c(c1)OCO2)c1cnc2ccccn2c1=O	-19.5	9.6	-24.5	-0.4	4.3	-9.0
COc1ccc(C2(CNC(=O)c3cc([N+](=O)[O-])cc([N+](=O)[O-])c3)CCCC2)cc1OC	4.8	12.7	9.0	-3.0	-4.4	15.8
COc1cc(/C=C/CN2CCC(C(=O)NC(c3ccc(F)cc3)c3ccc4ccccc4n3)CC2)ccc1OC(C)=O (configuration not stated)	-14.4	-18.9	14.1	91.0*	-2.3	-41.9
CCOC1=C2[C@H](c3ccc(CC)cc3)N(S(=O)(=O)c3ccc(C)cc3)C[C@H]2C(C#N)(C#N)C(C#N)(C#N)C1	20.3	34.1	33.9	88.8*	-25.6	61.8*
O=C(CN1c2ccccc2Sc2ccccc21)NNC(=O)Nc1ccc(Cl)cc1	31.0	11.0	-12.6	27.1	-0.5	33.2
COc1cc(-c2noc(C)c2/C=C/c2ccc(OC(C)=O)cc2)cc(OC)c1OC	5.1	51.8*	28.4	-34.3	-37.4	-2.2
c1csc(-c2ccc3ccccc3n2)c1	-46.4	-16.4	10.0	-287.1	-2.7	-242.1
Cc1ccc(C(C(=O)NC2CCCCC2)N(Cc2cccnc2)C(=O)c2csnn2)cc1 (configuration not stated)	11.4	91.9*	-3.9	-5.2	0.8	5.1
CC(C)(C)c1ccc(C(=O)n2cnc3ccccc32)cc1	63.7*	77.6*	6.6	-4.5	-4.0	27.1
Cc1c(CCOC(=O)CC23CC4CC(CC(C4)C2)C3)sc[n+]1CC(=O)c1ccccc1	13.5	12.4	17.1	61.5*	-19.1	2.1
